Bioassay records from PubChem BioAssay.
Shown are actives, neighbours in structure and some others; about 12% of the full set was active somewhere.
G9a block: blocks human histone lysine methyltransferase G9a; Q96KQ7; G9a H3K9 monomethylation, AlphaScreen, 2 h; Potency, µM (titrated, usually from 102 µM), without a hit: at the highest dose activity, negative = inhibition, most hits filed as inhibitors; hit rate 8.8% among 350,000; AID 504332; also: potency is read from the fitted curve at half-maximal effect; % is scaled to controls: 0 for no effect and ±100 for the full control effect; nearly all actives have a fitted effect of over 75% in size
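AlphaScreen detection with an anti-monomethyl H3K9 antibody quantified product after a 2 h room-temperature reaction containing 500 nM biotinylated H3K9 peptide, 20 µM SAM and 20 nM enzyme, which had been preincubated 15 min with compound.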
HP1b binding inh: blocks HP1-beta chromodomain binding to methylated histone tails; P83916; AlphaScreen HP1-beta / biotin-H3K9me3 peptide binding; Potency, µM (top dose mostly 114 µM), without a hit: at the highest dose activity change, negative = inhibition, actives largely listed as inhibitors; hit rate 0.56% among 390,000; also: potency is read from the fitted curve at half-maximal effect; nearly all actives have a fitted effect of over 70% in size
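Compound inhibition of the preformed complex between 50 nM HP1-beta and 50 nM biotinylated H3K9me3 peptide was read by AlphaScreen. Buffer was PBS pH 7.4 with 0.01% Tween-20. Incubations ran 30 min at room temperature, with 10 ug/mL donor/acceptor beads.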
BAZ2B inh: BAZ2B (human) inhibition; Q9UIF8; AID 504333; hit rate 4.4% among 360,000; AlphaScreen BAZ2B-H3K14Ac peptide displacement; Potency, µM (titrated, usually from 114 µM), for inactives: at the top dose activity change, negative = inhibition, most hits filed as inhibitors; also: potency is read from the fitted curve at half-maximal effect; % is scaled to controls: 0 for no effect and ±100 for the full control effect; nearly all actives have a fitted effect of over 60% in size
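Complex of BAZ2B and biotin-H3K14Ac (50 nM apiece) forms over 30 min at RT, then faces library compounds up to 110 uM for another 30 min; AlphaScreen beads added, 20 min dark incubation, luminescence read.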
JMJD2A Tudor: blocks the human JMJD2A Tudor domain; Potency, µM (top dose mostly 114 µM), for the others: top-dose activity change, negative = inhibition, hits mostly inhibitors; O75164; hit rate 4.4% among 390,000; AlphaScreen JMJD2A-Tudor / H3K4me3 peptide binding; AID 504339; also: potency is read from the fitted curve at half-maximal effect; % is scaled to controls: 0 for no effect and ±100 for the full control effect; nearly all actives have a fitted effect of over 50% in size
PI5P4Ka inh: PI5P4K alpha (human) kinase inhibition | P48426 | PI5P4Kalpha enzyme, ADP-Glo luminescence, 60 min; stronger effect = lower value | max response, % | hit rate 1.2% among 330,000; active = max response of -50% or lower; inconclusive = between -30% and -50%; inactive = -30% or higher; also: value at the top dose of about 77 µM; % is scaled to controls: 0 for no effect and ±100 for the full control effect
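Luminescence from ADP-Glo served as readout of PI5P4Kalpha activity in a qHTS format. Reaction: enzyme, substrate, compound, ATP at 5 microM final, 60 min at RT.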
PLK1 PBD block: PLK1 (human) polo-box domain binding inhibition; P53350; Plk1 PBD binding of FITC phosphopeptide, fluorescence polarization; Potency, µM, for the others: max response, negative = inhibition, hits mostly inhibitors; hit rate 2.8% among 360,000; AID 720504; also: potency is read from the fitted curve at half-maximal effect; series mostly up to about 57 µM; % is scaled to controls: 0 for no effect and ±100 for the full control effect; nearly all actives have a fitted effect of over 65% in size
Target sequence (P53350 whole entry, looked up, the tested form may be a part): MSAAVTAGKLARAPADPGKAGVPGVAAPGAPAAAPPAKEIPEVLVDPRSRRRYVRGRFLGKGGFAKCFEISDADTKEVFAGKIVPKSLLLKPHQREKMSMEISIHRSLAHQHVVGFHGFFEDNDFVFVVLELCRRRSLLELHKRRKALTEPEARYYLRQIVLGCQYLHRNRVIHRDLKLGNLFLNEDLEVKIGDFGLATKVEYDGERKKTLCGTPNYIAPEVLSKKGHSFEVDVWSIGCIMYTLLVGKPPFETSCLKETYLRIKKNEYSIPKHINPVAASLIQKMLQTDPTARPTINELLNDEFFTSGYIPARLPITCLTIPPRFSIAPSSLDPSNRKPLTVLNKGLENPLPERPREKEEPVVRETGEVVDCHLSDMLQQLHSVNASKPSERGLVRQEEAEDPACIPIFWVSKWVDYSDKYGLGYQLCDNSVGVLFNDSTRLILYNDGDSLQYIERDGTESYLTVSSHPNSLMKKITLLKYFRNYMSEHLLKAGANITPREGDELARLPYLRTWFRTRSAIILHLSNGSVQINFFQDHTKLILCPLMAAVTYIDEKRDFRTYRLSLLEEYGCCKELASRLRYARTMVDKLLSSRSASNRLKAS
* = called active by the depositor; ? = inconclusive; / = no result given; [ ] = dose if it differs, or a comment. Unless noted, calls follow the shape of the dose curve; as a rule, active = well fitted curve in the direction sought with a large enough effect; inconclusive = small, poorly fitted or top-dose-only effect, or another doubt; inactive = no such curve, though single readings can be large; an effect the other way counts as inactive or inconclusive.

SMILES | G9a block | HP1b binding inh | BAZ2B inh | JMJD2A Tudor | PI5P4Ka inh | PLK1 PBD block
CCCCCn1c2c(c(=N)c3ccccc31)CCC2 | 50µM* | 12% | -15% | ? | -2 | 1%
O=C(Cc1ccc(F)cc1)N1CCC(c2nc3c(nnn3Cc3ccc(Cl)cc3)c(=O)[nH]2)CC1 | 0%[59 µM] | 28% | -18% | -20% | / | /
Cc1ccc(S(=O)(=O)N2CCN(c3nc(-c4cccs4)nc4ncccc34)CC2)cc1 | / | 33% | / | -18% | / | /
Cc1ccc(NC(=O)C2C3C=CC4(O3)C2C(=O)N(CCN2CCOCC2)C4C(=O)NC2CCCCC2)cc1C (configuration not stated) | ? | -13% | 0% | -17% | -3 | -16%
CC(=O)c1cccc(NC(=O)N2CCCC2C(=O)Nc2cccc(C)c2)c1 (configuration not stated) | -5% | 27% | 14% | -3% | -1 | -1%
CC(=O)OC1C(=O)N(Cc2ccccc2)C1c1ccc(C)cc1 (configuration not stated) | / | 8% | / | ? | -6 | 27µM*
COc1cccc(CNC(=O)C2CCN(S(=O)(=O)c3c(C)nn(C)c3C)CC2)c1 | 10% | 23% | -4% | -34% | 7 | 27µM*
O=C1Nc2ccccc2C1=Nc1cccc(Cl)c1 | 15% | 20% | -31% | -6% | 0 | -10%
CN(C1CCS(=O)(=O)C1)S(=O)C12CC3CC(CC(C3)C1)C2 (configuration not stated) | 11µM* | 49% | -1% | -20% | 1 | -29%
COc1ccc(NC(c2ccc(F)cc2)c2nnc(-c3ccccc3Cl)o2)cc1Cl (configuration not stated) | ? | 3% | ? | -30% | / | /
CCOC(=O)C1CCN(C(=S)Nc2ccc(S(N)(=O)=O)cc2)CC1 | 10µM* | ? | -3% | ? | 0 | 21µM*
Cc1cccc(NC(=O)CN(C)C(=O)/C=C/c2ccccc2)c1C | -39% | 15% | -23% | -5% | 10 | -7%
CCOC(=O)C1=NN(c2ccccc2)C(=O)/C1=C\c1ccc(N(C)C)cc1 | ? | 5.6µM* | 10µM* | 8.9µM* | 1 | 1.9µM*
COc1ccccc1CNS(=O)(=O)c1c(C(=O)N2CCC(C)CC2)c(C)n(C)c1C | 8%[59 µM] | 14% | -15% | -27% | / | /
COc1ccc(NC2CCCN(C(=O)COc3ccc(Cl)cc3C)C2)cc1OC (configuration not stated) | 50µM* | -38% | ? | ? | -5 | -14%
Cc1ccc2[nH]c3nc(NN)nnc3c2c1 | / | 38% | 3.5µM* | 50µM* | -29 | -12%
O=C(CCN1CCN(c2ccccc2F)CC1)Nc1cccc(F)c1 | 13%[59 µM] | 42% | -7% | 4% | 0 | 4%
O=C(Cc1ccc(Br)cc1)Nc1ccccc1N1CCCC1 | 50µM* | -3% | ? | ? | 9 | 0%
C/C(Cn1cnc([N+](=O)[O-])n1)=N\NC(=O)c1cccc(F)c1 | 9%[59 µM] | 16% | 6% | ? | / | -7%
CC(C)C(=O)Nc1ccc(NC(=O)c2ccc([N+](=O)[O-])cc2Cl)cc1 | 0%[59 µM] | 31% | 5% | -5% | 0 | 0%
NNC(=O)C(=O)Nc1ccc(O)cc1 | 16µM* | 26% | -3% | 4% | 4 | 0%
Cc1sc2ncnc(N3CCC(C(=O)Nc4ccc(Br)cc4Br)CC3)c2c1C | 40µM* | 12% | 7% | -14% | 2 | 0%
c1ccc(-c2ccc(-c3ccncn3)cc2)cc1 | / | 24% | / | -16% | 5 | -8%
C/C(CC(=O)Nc1ccc(C)c(Cl)c1)=N\NC(=O)c1ccccn1 | -13% | 37% | -10% | -11% | 24 | -8%
O=C(Nc1ccccc1)C1=C(c2ccccc2)S(=O)(=O)CCS1(=O)=O | 28µM* | 55% | -14% | -2% | 0 | 5.3µM*
SMILES | G9a block | HP1b binding inh | BAZ2B inh | JMJD2A Tudor | PI5P4Ka inh | PLK1 PBD block
O=C(CC(c1cccs1)S(=O)(=O)c1ccccc1)c1ccc(F)cc1 (configuration not stated) | 8.9µM* | 30% | -24% | 9% | -3 | 4%
O=C(CSc1nc(=O)n(Cc2ccncc2)c2c1CCC2)Nc1ccccc1 | 4%[59 µM] | 24% | 5% | 5% | / | /
CCOc1ccccc1NS(=O)(=O)c1c(-c2ccc(C)cc2)csc1C(=O)OC | -5%[59 µM] | 44% | -15% | -25% | / | /
C=CCNc1nc(=S)[nH]c2cc(OC)c(OC)cc12 | 25µM* | 16% | -23% | ? | -12 | -10%
Cc1ccc(C)c(Nc2c([N+](=O)[O-])ccc3nonc23)c1 | ? | ? | 3.5µM* | -31% | 2 | -2%
CCOC(=O)c1cc(C)n(CC2CCC(C(=O)Nc3cccc(C)c3)CC2)c1C (configuration not stated) | -40%[59 µM] | 38% | -22% | -18% | / | /
C[C@H](O)CNC(=O)c1[nH]cnc1C(=O)Nc1cccc(Cl)c1 | / | / | / | / | -5 | -19%
CCOC(=O)C1CCN(c2c(C(=O)c3ccc(C)cc3)cnc3ccc(F)cc23)CC1 | -24%[59 µM] | 9% | -24% | -33% | / | /
COc1ccc(-c2csc(NC3=NCCCCC3)n2)cc1 | -9%[59 µM] | 32% | -16% | -8% | -6 | -2%
COc1cc(-c2n[nH]c(=S)n2-c2cccc(C(F)(F)F)c2)cc(OC)c1OC | ? | 13% | 5% | 89µM* | -6 | -22%
Cc1ccc(Cn2c(CNC(=O)CCc3ccccc3)nc3cccnc32)cc1 | 0%[59 µM] | 29%[57 µM] | 4% | -11% | / | /
CCOC(=O)[C@]12CCC=C1N(Cc1ccc(Cl)cc1Cl)C(=O)[C@H](CC(=O)NCC13CC4CC(CC(C4)C1)C3)C2 | / | / | / | / | 12 | -13%
Cc1ccc2c(c1)c(=O)c(C(=O)c1ccccc1)cn2Cc1ccccc1F | -13%[59 µM] | 14% | ? | ? | / | /
COc1cccc(OC)c1C(=O)N1CCN(Cc2ccncc2)CC1 | ? | ? | 20µM* | 8.9µM* | 0 | 0%
CCNc1nc(NC(C)C)nc(Oc2ccc(/C=N/O)cc2)n1 | -9%[59 µM] | ? | 9% | ? | -11 | 4.7µM*
Cc1nnc(N/N=C/c2ccc(O)c([N+](=O)[O-])c2)[nH]c1=O | 13%[59 µM] | 5% | -5% | 3.2µM* | 8 | 0%
COc1ccc(CCNc2ccc(S(=O)(=O)N3CCCC3)cc2[N+](=O)[O-])cc1 | ? | ? | ? | ? | -7 | -3%
CCC(=O)Nc1ccc(C)cc1-c1nc2ccccc2n(C(C)C(=O)Nc2ccccc2CC)c1=O (configuration not stated) | ? | 47% | 0% | -32% | / | /
O=C(c1ccc(F)cc1)[C@@H]1[C@@H](C(=O)c2ccccc2)[C@@]2(C(=O)Nc3ccccc32)[C@H]2c3ccccc3C=CN12 | 7.1µM* | / | ? | / | / | /
Cc1ccc(C)c(N2CCN(C(=O)c3ccc(Cn4c(=S)[nH]c5ccc(N6CCOCC6)cc5c4=O)cc3)CC2)c1 | 40µM* | 31% | ? | -11% | -12 | -2%
CC1CCCC(NC(=O)C2N(CCCN3CCCC3)C(=O)C3C(C(=O)Nc4ccc(Cl)cc4)C4C=CC32O4)C1C (configuration not stated) | -1%[12.7 µM] | -15% | -15% | -11% | -1 | 1%
COc1ccc(NC2CCCN(C(=O)c3ccc(C)nc3)C2)cc1 (configuration not stated) | 40µM* | 8% | -21% | -14% | 5 | -1%
